Consider 39 compounds from the supplement of paper PMC13380429.

The assay deals with Vero E6 infected with SARS-CoV-2. As to the kind of experiment: inhibition of SARS-CoV-2 cytopathic effect; higher = more antiviral protection, active = above 15. To be noted: 833.33 nM; 48 h. In general terms: Cytopathic effects are the visible damage that an infection or toxin causes in cultured cells.
As to `Cc1cnc(Nc2ccc(OCCN3CCCC3)cc2)nc1Nc1cccc(S(=O)(=O)NC(C)(C)C)c1` [fedratinib], the “inhibition of SARS-CoV-2 cytopathic effect” value (from here on “inhibition”) is -3.59% (inactive).
Then `CCC(=O)O[C@H]1[C@H](O[C@@H]2[C@@H](C)[C@H](O[C@H]3C[C@@](C)(OC)[C@@H](O)[C@H](C)O3)[C@@H](C)C(=O)O[C@H](CC)[C@@](C)(O)[C@H](O)[C@@H](C)C(=O)[C@H](C)C[C@@]2(C)O)O[C@H](C)C[C@@H]1N(C)C` [erythromycin-estolate], with 2.85% (inactive); and `O=c1c(O)c(-c2ccc(O)c(O)c2)oc2cc(O)ccc12` [fisetin], with -0.95% (inactive).
`O=[N+]([O-])c1ccc(O)c([N+](=O)[O-])c1` [2,4-dinitrophenol]: the “inhibition” value was 2.61% (inactive).
Then `N=C(N)NCc1cccc(I)c1` [iobenguane], with 2.26% (inactive); and `COc1cc2nccc(Oc3ccc(NC(=O)NC4CC4)c(Cl)c3)c2cc1C(N)=O` [lenvatinib], with -0.03% (inactive).
As to `CNC(=O)c1c(I)c(C(=O)NCC(=O)Nc2c(I)c(C(=O)O)c(I)c(C(=O)NCCO)c2I)c(I)c(N(C)C(C)=O)c1I` [ioxaglic-acid], the “inhibition” value was 0.75% (inactive).
Turning to `Oc1ccc(CC2NCCc3cc(O)c(O)cc32)cc1` (centres undefined) [higenamine], the “inhibition” value is -0.52% (inactive).
Take `CCOC(=O)C1=C(C)NC(=S)NC1c1cccc(O)c1` (centres undefined) [monastrol]: the “inhibition” value is 0.94% (inactive).
Turning to `O=C/C=C/c1ccccc1` [cinnamaldehyde], the “inhibition” value is 3.28% (inactive).
Consider `O=C(O)C(=O)CBr` [3-bromopyruvate], for which the “inhibition” value was 0.7% (inactive).
On to `CN1CC[C@@H](NC(=O)Nc2ccc(C#N)cc2)C[C@@H]1c1nc2ccccc2[nH]1` [glasdegib], for which the “inhibition” value is -0.41% (inactive).
Consider `COc1cc(C(=O)OCCCN2CCCN(CCCOC(=O)c3cc(OC)c(OC)c(OC)c3)CC2)cc(OC)c1OC` [dilazep], for which the “inhibition” value is -1.09% (inactive).
Then `COC(=O)[C@]12CCC(C)(C)C[C@H]1[C@H]1C(=O)C=C3[C@@]4(C)C=C(C#N)C(=O)C(C)(C)[C@@H]4CC[C@@]3(C)[C@]1(C)CC2` [Bardoxolone Methyl], with 33.7% (active); and `CC(=O)OC[C@H](N)C(=O)O` [O-acetyl-L-serine], with 1.65% (inactive).
As for `CCN1C(=O)NC(c2ccccc2)C1=O` (centres undefined) [ethotoin], the “inhibition” value was 2.46% (inactive).
Turning to `CN1CCCN=C1/C=C/c1cccs1` [pyrantel-pamoate], the “inhibition” value is 0.63% (inactive).
Then `O=c1ccc2ccc(O)c(O)c2o1` [daphnetin], with 4.54% (inactive); and `CC(C)(C)c1ccc(C(O)CCCN2CCC(C(O)(c3ccccc3)c3ccccc3)CC2)cc1` (centres undefined) [terfenadine], with -3.56% (inactive).
In the case of `COc1cc2c(Nc3ccc(Cl)c(Cl)c3F)ncnc2cc1OC[C@@H]1C[C@@H]2CN(C)C[C@@H]2C1`, the “inhibition” value is -14.7% (inactive).
On to `CC/C(=C(\c1ccccc1)c1ccc(OCCN(C)C)cc1)c1ccccc1` [tamoxifen], for which the “inhibition” value was 0.06% (inactive).
In the case of `N[C@@H](C(=O)O)c1ccc(C(=O)O)c(O)c1` (racemic) [4-carboxy-3-hydroxyphenylglycine-(RS)], the “inhibition” value is -0.355% (inactive).
Regarding `N#C[C@@H]1C[C@@H]2C[C@@H]2N1C(=O)[C@@H](N)C12CC3CC(CC(O)(C3)C1)C2`, the “inhibition” value was 0.34% (inactive).
`O=C(CCCN1CCC2(CC1)C(=O)NCN2c1ccccc1)c1ccc(F)cc1` [spiperone]: the “inhibition” value was 9.61% (inactive).
As for `CCC[C@@H](NC(=O)N1C(=O)C(CC)(CC)[C@@H]1Oc1ccc(C(=O)N2CCN(C)CC2)cc1)c1ccc2c(c1)OCO2`, the “inhibition” value was 1.96% (inactive).
On to `CC(C)c1ccc(NC(=O)Cn2cnc3c2c(=O)n(C)c(=O)n3C)cc1`, for which the “inhibition” value is 2.45% (inactive).
For `CN1CCc2c(c3ccccc3n2Cc2ccccc2)C1` [mebhydrolin], the “inhibition” value was -0.47% (inactive).
Then `COc1cc2c(cc1OC)C1CC(=O)C(CC(C)C)CN1CC2` (centres undefined) [tetrabenazine], with 2.22% (inactive).
Regarding `CC#CC(=O)N1CCC[C@H]1c1nc(-c2ccc(C(=O)Nc3ccccn3)cc2)c2c(N)nccn12` [acalabrutinib], the “inhibition” value was -0.11% (inactive).
The value for `Fc1ccccc1CNCc1ccc(-c2ccnc3[nH]ccc23)cc1` was -1.5% (inactive); that for `CCC/C=C1\OC(=O)C2=C1CCC=C2` [ligustilide] was 5.16% (inactive); that for `O=C(Nc1ncc(SCCN2CCCC2)s1)[C@]1(c2ccc(S(=O)(=O)C3CC3)cc2)C[C@H]1C1CCCCC1` was -2.76% (inactive).
On to `CC12CCC(CC1=O)C2(C)C` (stereo not drawn) [camphor-(+)], for which the “inhibition” value is 1.82% (inactive).
As to `CN[C@@H](C)[C@H](O)c1ccccc1` [ephedrine], the “inhibition” value was 3.01% (inactive).
Take `CC(=O)O[C@@H]1CC[C@@]2(C)[C@@H](CC[C@]3(C)[C@@H]2C(=O)C=C2[C@@H]4[C@@H](C)[C@H](C)CC[C@]4(C)CC[C@]23C)[C@@]1(C)C(=O)O` [acetyl-11-keto-beta-boswellic-acid]: the “inhibition” value was -0.71% (inactive).
With `O=C1c2c(O)cccc2C([C@@H]2O[C@H](CO)[C@@H](O)[C@H](O)[C@H]2O)c2cc(CO)cc(O)c21` (some centres undefined) [aloin], the “inhibition” value was 1.27% (inactive).
In the case of `CC(C)(C)S(=O)(=O)N[C@H]1CC[C@H](C(=O)Nc2ccc(C(F)(F)F)cn2)CC1` [velneperit], the “inhibition” value is -1.55% (inactive).
Take `CC(C)CCC[C@@H](C)[C@H]1CC[C@H]2[C@@H]3CC=C4C[C@@H](O)CC[C@]4(C)[C@H]3CC[C@]12C` [cholesterol]: the “inhibition” value was -1.83% (inactive).
Then `CC1(C)O[C@@H]2[C@@H](CO[C@@]3(COS(N)(=O)=O)OC(C)(C)O[C@@H]23)O1` [topiramate], with 0.74% (inactive).
